PPARg SRC3 recr: PPARgamma-driven SRC-3 recruitment agonism; AID 731; P37231; activation, % at 8 µM; 0.26% of 200,000 active; biochemical PPARgamma/SRC-3 coactivator recruitment assay; in the data active = activation above about 23%;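 also: 0% = DMSO and 100% = reference agonist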
Target sequence (P37231 whole entry, looked up): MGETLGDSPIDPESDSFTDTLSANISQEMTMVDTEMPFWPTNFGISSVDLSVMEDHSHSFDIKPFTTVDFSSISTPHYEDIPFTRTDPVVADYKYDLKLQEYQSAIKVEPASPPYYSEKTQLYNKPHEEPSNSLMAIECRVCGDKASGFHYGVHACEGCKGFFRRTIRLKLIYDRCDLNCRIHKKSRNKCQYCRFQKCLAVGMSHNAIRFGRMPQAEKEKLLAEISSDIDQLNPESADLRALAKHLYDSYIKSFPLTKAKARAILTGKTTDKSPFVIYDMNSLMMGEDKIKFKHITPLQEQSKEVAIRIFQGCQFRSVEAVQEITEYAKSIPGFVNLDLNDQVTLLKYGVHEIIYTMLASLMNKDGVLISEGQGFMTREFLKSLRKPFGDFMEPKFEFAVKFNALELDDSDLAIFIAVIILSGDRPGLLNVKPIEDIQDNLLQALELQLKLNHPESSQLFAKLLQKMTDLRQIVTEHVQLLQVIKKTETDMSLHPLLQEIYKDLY
PPARg SRC2 recr: promotes SRC-2 coactivator recruitment by human PPARgamma; P37231; PPARgamma LBD-SRC-2 recruitment, biochemical; activation, % at 8 µM; 0.34% of 200,000 active; AID 1032; in the data active = activation above about 22%;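 also: 0% = vehicle and 100% = reference agonist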
PPARg SRC-1 ag: agonists of human PPARgamma SRC-1 coactivator recruitment; PPARgamma-SRC-1 coactivator recruitment biochemical assay; activation, % at 8 µM; 0.41% of 200,000 active; in the data active = activation above about 19%;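 also: 0% = DMSO and 100% = reference agonist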
TR-FRET SRC-2 ct: TR-FRET artefact, counter-screen to PPARgamma/SRC-2 agonist assay; hits give high values; TR-FRET ratio at 8 µM; 0.4% of 200,000 active
SRC1 TRFRET art: TR-FRET artefact, counter-screen to PPARgamma/SRC-1 agonist assay | TR-FRET detection artefact counter-screen, emission ratio; hits give high values | TR-FRET ratio at 8 µM | 0.34% of 99,000 active; in the data active = TR-FRET ratio above about 2300
SRC3 TRFRET art: TR-FRET artefact, counter-screen to PPARgamma/SRC-3 agonist assay. PPARgamma/SRC-3 format; hits give high values. TR-FRET ratio at 8 µM. 0.39% of 99,000 active. AID 1048
Numbers without * were called inactive. Hits are enriched below; roughly 0.84% of the tested compounds scored in any of these assays. Rule as the data show it, unless noted: active = TR-FRET ratio above about 2000; inactive = the rest.

Results for CCn1cc(/C=C/C(=O)Nc2ccn(Cc3c(F)c(F)c(F)c(F)c3F)n2)cn1 ?
PPARg SRC3 recr: 9.1; PPARg SRC2 recr: 27.5*; PPARg SRC-1 ag: 5.2; TR-FRET SRC-2 ct: 1606; SRC1 TRFRET art: 1932; SRC3 TRFRET art: 1426

Results for COc1cccc(NC(=O)COC(=O)c2ccc(F)cc2F)c1 ?
PPARg SRC3 recr: -0.2; PPARg SRC2 recr: -1.4; PPARg SRC-1 ag: -6.4; TR-FRET SRC-2 ct: 1356; SRC1 TRFRET art: 1458; SRC3 TRFRET art: 1348

What do the screens show for `COc1ccc(CCN(C)c2ccc(S(=O)(=O)N3CCCC3)cn2)cc1OC`?
PPARg SRC3 recr: 0.6; PPARg SRC2 recr: -3.4; PPARg SRC-1 ag: 2.2; TR-FRET SRC-2 ct: 1424; SRC1 TRFRET art: 1733; SRC3 TRFRET art: 1492

Results for Cc1ccc2nc(-c3cccnc3SCC(=O)N3c4ccccc4CC3C)[nH]c2c1 (stereo not drawn) ?
PPARg SRC3 recr: 4.6; PPARg SRC2 recr: 4.2; PPARg SRC-1 ag: 3.4; TR-FRET SRC-2 ct: 2147*

How did Cc1ccc(N2C(=O)C3CCC(c4ccccc4)CC3C2=O)cc1 (stereo not drawn) do in these assays?
PPARg SRC3 recr: 0.4; PPARg SRC2 recr: -3.0; PPARg SRC-1 ag: 37.0*; TR-FRET SRC-2 ct: 1420; SRC1 TRFRET art: 2647*; SRC3 TRFRET art: 1599

How did COc1cccc(C2C3=C(CCCC3=O)Nc3[nH]n(-c4ccccc4)c(=O)c32)c1 (stereo not drawn) do in these assays?
PPARg SRC3 recr: 7.2; PPARg SRC2 recr: 9.9; PPARg SRC-1 ag: -1.0; TR-FRET SRC-2 ct: 1591; SRC1 TRFRET art: 1713; SRC3 TRFRET art: 1360

Results for Brc1ccc2nc(-c3c[nH]c4ccccc34)cn2c1 ?
PPARg SRC3 recr: 7.9; PPARg SRC2 recr: 6.8; PPARg SRC-1 ag: 8.8; TR-FRET SRC-2 ct: 1999*; SRC1 TRFRET art: 2053; SRC3 TRFRET art: 1691

What do the screens show for `Cc1ccsc1/C=N/Nc1nc2ccccc2[nH]1`?
PPARg SRC3 recr: 8.3; PPARg SRC2 recr: 17.0; PPARg SRC-1 ag: 13.1; TR-FRET SRC-2 ct: 1670; SRC1 TRFRET art: 2515*; SRC3 TRFRET art: 1746

What do the screens show for `Cc1cc(C(=O)NCC(=O)O)c(C)o1`?
PPARg SRC3 recr: -11.7; PPARg SRC2 recr: -0.7; PPARg SRC-1 ag: -5.3; TR-FRET SRC-2 ct: 1253

Results for Clc1ccccc1-c1nnc2sc(-c3ccc(Br)o3)nn12 ?
PPARg SRC3 recr: 18.4; PPARg SRC2 recr: 12.5; PPARg SRC-1 ag: 4.9; TR-FRET SRC-2 ct: 1961

How did O=C(OCn1ncc(Br)c(Br)c1=O)c1ccccc1Cl do in these assays?
PPARg SRC3 recr: 21.2; PPARg SRC2 recr: 18.8; PPARg SRC-1 ag: 6.0; TR-FRET SRC-2 ct: 1784

What do the screens show for `COc1ccccc1OCc1nc2ccccc2[nH]1`?
PPARg SRC3 recr: -6.0; PPARg SRC2 recr: 23.3*; PPARg SRC-1 ag: -3.3; TR-FRET SRC-2 ct: 1592

How did CCc1ccc2nc(N3C(=O)C(O)=C(C(=O)c4ccco4)C3c3cccs3)sc2c1 (stereo not drawn) do in these assays?
PPARg SRC3 recr: 27.9*; PPARg SRC2 recr: 36.1*; PPARg SRC-1 ag: 29.1*; TR-FRET SRC-2 ct: 2282*

How did O=C(Nc1cnccn1)c1cccc(C(F)(F)F)c1 do in these assays?
PPARg SRC3 recr: 2.0; PPARg SRC2 recr: 65.0*; PPARg SRC-1 ag: -0.4; TR-FRET SRC-2 ct: 2375*

What do the screens show for `Cc1[nH]c2ccccc2c1/C=C(\C#N)C(=O)NCc1ccccc1`?
PPARg SRC3 recr: 1.5; PPARg SRC2 recr: -1.0; PPARg SRC-1 ag: 5.3; TR-FRET SRC-2 ct: 1429; SRC1 TRFRET art: 1808; SRC3 TRFRET art: 1618

How did O=c1c([N+](=O)[O-])cccn1Cc1ccccc1Cl do in these assays?
PPARg SRC3 recr: -0.4; PPARg SRC2 recr: 1.0; PPARg SRC-1 ag: 2.5; TR-FRET SRC-2 ct: 1658; SRC1 TRFRET art: 1746; SRC3 TRFRET art: 1424

Results for CC(C)[C@H](NC(=O)OC(C)(C)C)c1nnc(SCc2cccc(F)c2)o1 ?
PPARg SRC3 recr: 5.4; PPARg SRC2 recr: 15.4; PPARg SRC-1 ag: 55.3*; TR-FRET SRC-2 ct: 1557

Results for Nc1cc(N)nc(SCC(=O)N2CCN(C(=O)c3ccco3)CC2)n1 ?
PPARg SRC3 recr: 7.6; PPARg SRC2 recr: 1.5; PPARg SRC-1 ag: 5.2; TR-FRET SRC-2 ct: 1802

Results for CCN(CC)S(=O)(=O)c1cc(NC(=O)c2ccc(Br)s2)ccc1C ?
PPARg SRC3 recr: 7.2; PPARg SRC2 recr: 14.0; PPARg SRC-1 ag: -0.3; TR-FRET SRC-2 ct: 1640; SRC1 TRFRET art: 2789*; SRC3 TRFRET art: 1805

What do the screens show for `COc1ccc(C2CC(c3cccs3)=NN2C(=O)COC(=O)c2cncc(Br)c2)cc1OC` (stereo not drawn)?
PPARg SRC3 recr: 3.2; PPARg SRC2 recr: 1.6; PPARg SRC-1 ag: 11.2; TR-FRET SRC-2 ct: 1406; SRC1 TRFRET art: 2246; SRC3 TRFRET art: 2284*

How did Cc1c(C(=O)Nc2ccncc2)sc2nc(-c3ccc(F)cc3)cn12 do in these assays?
PPARg SRC3 recr: 13.4; PPARg SRC2 recr: 21.7; PPARg SRC-1 ag: 6.3; TR-FRET SRC-2 ct: 1995*; SRC1 TRFRET art: 2289; SRC3 TRFRET art: 2105*

What do the screens show for `COc1ccccc1NC(=O)CSc1nc2nc(C)cc(C)c2c(=O)[nH]1`?
PPARg SRC3 recr: -0.2; PPARg SRC2 recr: 22.3*; PPARg SRC-1 ag: 9.2; TR-FRET SRC-2 ct: 1689

How did O=c1c2oc3ccccc3c2ncn1Cc1cccc(Cl)c1 do in these assays?
PPARg SRC3 recr: -0.3; PPARg SRC2 recr: -2.5; PPARg SRC-1 ag: 3.4; TR-FRET SRC-2 ct: 1416; SRC1 TRFRET art: 1630; SRC3 TRFRET art: 1540

Results for O=C(NC(N1CCOCC1)C(Cl)(Cl)Cl)c1cc([N+](=O)[O-])cc([N+](=O)[O-])c1 (stereo not drawn) ?
PPARg SRC3 recr: -6.0; PPARg SRC2 recr: 13.3; PPARg SRC-1 ag: 4.6; TR-FRET SRC-2 ct: 1623; SRC1 TRFRET art: 1843; SRC3 TRFRET art: 1738

Results for COc1ccccc1N(CC(=O)NCC1CCCO1)C(=O)CCC(=O)Nc1nccs1 (stereo not drawn) ?
PPARg SRC3 recr: -8.4; PPARg SRC2 recr: 24.8*; PPARg SRC-1 ag: -2.4; TR-FRET SRC-2 ct: 1704

What do the screens show for `Clc1ccc(-c2cn3cc(Br)ccc3n2)cc1Cl`?
PPARg SRC3 recr: 7.8; PPARg SRC2 recr: 16.8; PPARg SRC-1 ag: 7.4; TR-FRET SRC-2 ct: 2032*; SRC1 TRFRET art: 2103; SRC3 TRFRET art: 1909

How did N#Cc1cc2ccccc2nc1SCc1cccnc1 do in these assays?
PPARg SRC3 recr: -1.2; PPARg SRC2 recr: -0.5; PPARg SRC-1 ag: 0.1; TR-FRET SRC-2 ct: 1334; SRC1 TRFRET art: 1739; SRC3 TRFRET art: 1426

Results for CC1CCN(S(=O)(=O)Cc2ccccc2Cl)CC1 ?
PPARg SRC3 recr: -9.5; PPARg SRC2 recr: -4.8; PPARg SRC-1 ag: -2.0; TR-FRET SRC-2 ct: 1353

Results for O=C(O)CCn1nnc(-c2cccs2)n1 ?
PPARg SRC3 recr: -1.8; PPARg SRC2 recr: 13.3; PPARg SRC-1 ag: 5.5; TR-FRET SRC-2 ct: 1596

Source: PubChem (The Scripps Research Institute Molecular Screening Center)
